This is a sample that favours compounds with a hit; in the whole collection about 7.1% have one here.
Lassa entry: inhibitors of Lassa virus binding or entry into cells; Lassa virus pseudotyped entry inhibition, cell-based qHTS; Potency, µM (titrated, usually from 49.2 µM), most hits filed as inhibitors; 4.1% of 18,000 active
MARV entry inh: Marburg virus entry inhibition; Marburg virus pseudotype entry/binding inhibition, cell-based; Potency, µM (titrated, usually from 49.2 µM), most hits filed as inhibitors; 6.5% of 18,000 active; AID 720532
Hits are given with their value; . = inactive; ? = inconclusive; / = no result given; ! = repeats disagree; [ ] = dose if it differs, or a comment. The call rests on the fitted dose curve; tested in HEK293 cells.

SMILES | Lassa entry | MARV entry inh
COc1cc(-c2ccc(C(F)(F)F)cn2)cc2c1OCCN(S(=O)(=O)C[C@]13CC[C@H](CC1=O)C3(C)C)C2 | 13µM | ?
C1CCC(NC(=NC2C3CC4CC(C3)CC2C4)N2CCOCC2)CC1 (configuration not stated) | ? | 14.1µM
Cc1c(N)nc(C(CC(N)=O)NCC(N)C(N)=O)nc1C(=O)NC(C(=O)NC(C)C(O)C(C)C(=O)NC(C(=O)NCCc1nc(-c2nc(C(=O)NCCCN[C@@H](C)c3ccccc3)cs2)cs1)C(C)O)C(O[C@@H]1O[C@@H](CO)[C@@H](O)[C@H](O)[C@@H]1O[C@H]1O[C@H](CO)[C@@H](O)[C@H](OC(N)=O)[C@@H]1O)c1cnc[nH]1 (some centres not stated) | 3.55µM | 3.16µM
CCCCCCCCNS(=O)(=O)CCNCCc1ccccc1 | . | .
O=C(NCC1Cc2cc(F)cc(-c3cnccn3)c2O1)c1cccc(-c2ccccc2F)c1 (configuration not stated) | ? | .
Oc1ccc(C2Oc3cc(O)cc(O)c3CC2O)cc1 (configuration not stated) | . | .
CCN1C(=NCc2cc(OC)c(OC)c(OC)c2)NC(c2ccccc2)C(C(=O)OC)=C1C (configuration not stated) | .[8.59 µM] | .[8.59 µM]
C[C@H]1CN(C2CCCCC2)C(=O)[C@H]1CC(=O)Nc1ccccc1 | . | .
COc1cc([C@@H]2c3cc4c(cc3[C@@H](O[C@@H]3O[C@H]5CO[C@@H](C)O[C@@H]5[C@@H](O)[C@H]3O)[C@@H]3COC(=O)[C@@H]23)OCO4)cc(OC)c1O | 2.8µM | ?
Fc1ccc(C(OCCN2CCN(C/C=C/c3ccccc3)CC2)c2ccc(F)cc2)cc1 | 16µM | 8.9µM
CC(=O)c1ccc2c(c1)N(CCCN(C)C)c1ccccc1S2 | . | ?
Oc1ccc(OCc2ccccc2)cc1 | ? | .
Cn1cnc([N+](=O)[O-])c1Sc1ncnc2nc[nH]c12 | ? | 10µM!
Cc1ccsc1C(=CCCN1CCC[C@@H](C(=O)O)C1)c1sccc1C | . | .
CCN1C(=O)NC(c2ccco2)C(C(=O)OC)=C1C (configuration not stated) | .[8.59 µM] | .[8.59 µM]
C=C1CC[C@H](O)C/C1=C\C=C1/CCC[C@]2(C)[C@@H]([C@H](C)CCCC(C)C)CC[C@@H]12 | ? | .
CCCCCCN1CCN(C2CN(CCc3ccccc3)S(=O)(=O)C2)CC1 (configuration not stated) | . | .
COC(=O)[C@@H]1C2CC3c4[nH]c5cc(OC)ccc5c4CCN3CC2C[C@H](OC(=O)c2cc(OC)c(OC)c(OC)c2)C1OC (some centres not stated) | ? | 13µM
CCCC1CCCCN1 (configuration not stated) | . | .
COC(=O)[C@H]1[C@@H](c2ccccc2)NC(=O)N(CCc2cc(OC)c(OC)c(OC)c2)[C@@H]1C | .[8.59 µM] | .[8.59 µM]
CC(CCN1CCCc2nc(C)c(C)cc21)=NO[C@H](C)CN1CCCc2nc(C)c(C)cc21 | .[8.59 µM] | .[8.59 µM]
CCOC(=O)CN1C(=O)[C@@]2(CC(C)=CC[C@@H](COc3ccccc3)O2)c2ccccc21 | / | .[8.59 µM]
C=CCCC1(C(=O)c2ccccc2)C(=O)C(CC=C(C)C)=C(OC)C(CC=C(C)C)(CCC=C(C)C)C1=O (configuration not stated) | / | .[8.59 µM]
CC(C)CON=C1C[C@@H](O)[C@@H](O)[C@@H]2[C@H]3C(=O)N(Cc4ccc5c(c4)OCO5)C(=O)[C@@H]3CC[C@H]12 | .[8.59 µM] | .[8.59 µM]
CCCCCC(=O)N1C[C@H](O)[C@@H](n2cc(-c3ccc(F)cc3)nn2)C[C@H]1c1ccccc1 | . | .
SMILES | Lassa entry | MARV entry inh
CN1C2CCC1CC(OC(c1ccc(F)cc1)c1ccc(F)cc1)C2 (configuration not stated) | ? | 5.6µM
C(#CCN1CCCC1)CN1CCCC1 | ? | 8.9µM
CC(C)C1C(=O)N(Cc2cn(CCC3OCCCO3)nn2)CCS(=O)(=O)N1Cc1ccc(-c2ccccc2)cc1 (configuration not stated) | / | .
CCC(O)c1ccccc1 (configuration not stated) | . | .
O=c1[nH]c2ccccc2n1CCCN1CCC(n2c(=O)[nH]c3cc(Cl)ccc32)CC1 | ? | 13µM!
C#CCN1C(=O)CC[C@@]23C1=NC(C(=O)OC)=C(C(=O)OC)[C@@H]2N(C)c1ccccc13 | .[8.59 µM] | .[8.59 µM]
COC(=O)CC=C[C@@H](C)[C@H](NC(=O)OC)c1ccccc1Br | .[8.59 µM] | .[8.59 µM]
CC1=CC[C@@H](COc2ccccc2)O[C@@]2(C1)C(=O)N(Cc1ccc(Br)cc1)c1cccc(Br)c12 | .[8.59 µM] | .[8.59 µM]
Cc1cc(O)cc(C)c1C=Cc1cncc(C(=O)OC(C)(C)C)c1 | / | .
OCCNCCCOc1cccc(Cl)c1Cl | ? | 6.3µM
COC1=CC2C(=O)C(C1=O)C1c3ccccc3CC21 (configuration not stated) | .[8.59 µM] | .[8.59 µM]
CC#CCN1C(=O)N(C)C(c2ccccc2)C(C(=O)OC)=C1C (configuration not stated) | .[8.59 µM] | .[8.59 µM]
C=C1CCC(O)C/C1=C\C=C1/CCCC2(C)C1CCC2C(C)/C=C/C(C)C(C)C (configuration not stated) | . | .
C=C1C(O)C2OC3(CCC(/C=C/C(C)C4CC(C)=CC5(OC(CC(C)(O)C(=O)O)CCC5O)O4)O3)CCC2OC1C(O)CC(C)C1OC2(CCCCO2)CCC1C (configuration not stated) | ? | 0.15µM
COc1cc(-c2ccc(-[n+]3nc(-c4ccccc4)nn3-c3ccc([N+](=O)[O-])cc3)c(OC)c2)ccc1-[n+]1nc(-c2ccccc2)nn1-c1ccc([N+](=O)[O-])cc1 | 14µM | 14µM
CN1C[C@H](C(=O)N[C@@]2(C)O[C@@]3(O)C4CCCN4C(=O)C(Cc4ccccc4)N3C2=O)C[C@H]2c3cccc4[nH]cc(c34)C[C@H]21 (some centres not stated) | . | .
N#Cc1cccc(Nc2nccc(-c3cnn4ncccc34)n2)c1 | / | 0.025µM
CC=COC(=O)N[C@@H](c1ccccc1)[C@]1(C(=O)OC)CCCC1=O | .[8.59 µM] | ?
CC[C@H](O)C(C[C@H](C)N(C)C)(c1ccccc1)c1ccccc1 | ? | 18µM
C=CCOC(=O)C(C(C)=O)[C@@H](NC(=O)OC)c1cccc(C(F)(F)F)c1 (some centres not stated) | .[8.59 µM] | .[8.59 µM]
CCN(CC)CCC[C@H](C)Nc1ccnc2cc(Cl)ccc12 | . | .
C[C@@]12CC3CC(N)(C1)C[C@@](C)(C3)C2 | . | ?
COC(=O)c1c(C(=O)OC)c2c3cc(OC)c(OC)cc3cc([Si](C)(C)C)n2c1C(=O)OC | .[8.59 µM] | .[8.59 µM]
C#C[C@@]1(OC(C)=O)CC[C@@H]2[C@@H]3CCC4=C[C@@H](OC(C)=O)CC[C@H]4[C@H]3CC[C@]21C | . | .
COc1cc(OC)c2nc(-c3cc4c(c(OC)c3)OCCN(C(=O)CC3NC(=O)c5ccccc53)C4)cc(C)c2c1 (configuration not stated) | . | .
SMILES | Lassa entry | MARV entry inh
O=C1c2ccccc2C(=O)c2ccccc21 | . | .
COc1ccc(S[C@@H]2C[C@@H](C(=O)Nc3ccc4nccnc4c3)N(C3Cc4ccccc4C3)C2)cc1 | 3.2µM | .
COC(=O)C1(C(=O)OC)CC=CCc2ccccc2[C@H]1C[N+](=O)[O-] | .[8.59 µM] | .[8.59 µM]
CNCC/C=C/c1cccnc1 | . | .
CNc1ccc2oc(C[C@@H]3OC4(CC[C@@H]3C)O[C@H](C(C)C(=O)c3ccc[nH]3)[C@H](C)C[C@H]4C)nc2c1C(=O)O (some centres not stated) | ? | 5.62µM
O=C(O)Cc1ccc(CCNS(=O)(=O)c2ccc(Cl)cc2)cc1 | . | .
CCOC(=O)CN1C(=O)NC(c2ccc(Br)cc2)C(C(=O)OC)=C1C (configuration not stated) | .[8.59 µM] | .[8.59 µM]
COC(=O)C1=C(C(=O)OC)[C@@H]2N(C)c3ccccc3[C@@]23CCC(=O)N(Cc2ccco2)C3=N1 | / | .[8.59 µM]
C[C@@]12CC[C@@H]3c4ccc(O)cc4CC[C@H]3[C@H]1CC[C@H]2O | . | .
Cc1ccc(S(=O)(=O)N2CCC(=O)N([C@H](COCc3cccc(C(F)(F)F)c3)Cc3ccccc3)CC2)cc1 | ? | 11.2µM
COC(=O)[C@H]1O[C@@H](c2cc(OC)c(C)c(OC)c2O)[C@H](C)[C@@H](O)[C@@H]1C | / | .[8.59 µM]

Compound activity from PubChem BioAssay.
